Several values for one entry are separate records, joined by “and”; a condition that tells them apart may be missing. Equal values may be shown once. Among all 5,500 compounds or so, about 2,000 (36%) were called active. Another 18% or so got no clear call; they are omitted. Rule as the data show it: active = normalized growth mostly below about 0.91 (no sharp cut-off); inconclusive = no clear call, values can overlap the other calls; inactive = mostly above about 0.92. The list shows a part of the results.
Test: chemical genetic growth profiling, strain panel (AID 1159580);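 also: tested at 20 µM; growth read once vehicle control cultures reached saturation at 30 °C; 1 = growth at the plate median or of vehicle wells; lower values mean less growth of the strain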
Settings: S. cerevisiae deletion strains, growth OD

Measured: normalized growth

CC(C)=CCCC1(C)C=Cc2c(O)c3c(c(CC=C(C)C)c2O1)OC12C(=CC4CC1C(C)(C)OC2(C/C=C(/C)C(=O)O)C4O)C3=O (stereo unspecified)
active: locus YDR502C, strain sam2, hits give low values 0.917 | locus YGL086W, strain mad1, hits give low values 0.925 | locus YKR001C, strain vps1, hits give low values 0.849 | locus YLR268W, strain sec22, hits give low values 0.883 | locus YLR418C, strain cdc73, hits give low values 0.787 | locus YNL307C, strain MCK1, hits give low values 0.72 | locus YOR184W, strain ser1, hits give low values 0.803 | locus YPR163C, strain tif3, hits give low values 0.909
inactive: locus YBR021W, strain FUR4, hits give low values 1.02 | locus YBR229C, strain ROT2, hits give low values 0.947 | locus YCL029C, strain bik1, hits give low values 0.946 | locus YDL035C, strain GPR1, hits give low values 0.953 | locus YDL074C, strain BRE1, hits give low values 1.03 | locus YDL101C, strain DUN1, hits give low values 0.944 | locus YDL134C, strain PPH21, hits give low values 0.949 | locus YDL185W, strain tfp1, hits give low values 0.955 | locus YDL192W, strain arf1, hits give low values 0.945 | locus YDR101C, strain arx1, hits give low values 0.929 | locus YDR162C, strain NBP2, hits give low values 0.862 | locus YDR318W, strain mcm21, hits give low values 0.931 | locus YDR388W, hits give low values 0.942 | locus YER110C, hits give low values 0.952 | locus YER155C, strain BEM2, hits give low values 1.01 | locus YER167W, strain BCK2, hits give low values 0.995 | locus YGL078C, strain dbp3, hits give low values 0.967 | locus YGL248W, strain PDE1, hits give low values 0.946 | locus YGR078C, strain PAC10, hits give low values 1.01 | locus YGR135W, strain pre9, hits give low values 1 | locus YGR252W, strain gcn5, hits give low values 1.06 | locus YHR030C, strain SLT2, hits give low values 0.983 and 0.976 | locus YHR079C, strain IRE1 (second series), hits give low values 0.944 | locus YHR079C, strain IRE1, hits give low values 0.971 | locus YHR094C, strain hxt1, hits give low values 0.958 | locus YHR129C, strain ARP1, hits give low values 0.955 | locus YHR200W, strain rpn10, hits give low values 0.938 | locus YIL066C, strain RNR3, hits give low values 0.924 | locus YIL073C, strain SPO22, hits give low values 1.06 | locus YIL125W, strain kgd1, hits give low values 0.936 | locus YIR030C, strain dcg1, hits give low values 0.966 | locus YJL095W, strain BCK1, hits give low values 0.938 and 0.988 | locus YJL134W, strain LCB3, hits give low values 0.976 | locus YJL168C, strain set2, hits give low values 0.99 | locus YJL187C, strain SWE1 (second series), hits give low values 0.929 | locus YJR043C, strain POL32, hits give low values 0.963 | locus YJR066W, strain TOR1, hits give low values 0.949 | locus YKL009W, strain mrt4, hits give low values 0.953 | locus YKL068W, hits give low values 0.98 | locus YKL085W, strain MDH1 (second series), hits give low values 0.962 | locus YKL085W, strain MDH1, hits give low values 0.962 | locus YLR039C, strain RIC1, hits give low values 0.883 | locus YLR058C, strain SHM2, hits give low values 0.931 | locus YLR102C, strain apc9, hits give low values 0.966 | locus YLR113W, strain HOG1, hits give low values 0.911 | locus YLR330W, strain CHS5, hits give low values 0.991 | locus YLR371W, strain rom2, hits give low values 0.964 | locus YML016C, strain PPZ1, hits give low values 0.963 | locus YML032C, strain rad52, hits give low values 0.945 | locus YML124C, strain tub3, hits give low values 0.952 | locus YMR078C, strain ctf18, hits give low values 0.967 | locus YMR223W, strain ubp8, hits give low values 0.956 | locus YMR263W, strain SAP30, hits give low values 0.971 | locus YMR307W, strain GAS1, hits give low values 1.03 | locus YNL067W, strain RPL9B, hits give low values 0.985 | locus YNL128W, strain TEP1, hits give low values 0.921 | locus YNL183C, strain NPR1, hits give low values 0.917 | locus YNL233W, strain BNI4, hits give low values 1.02 | locus YNL250W, strain rad50, hits give low values 0.951 | locus YNL271C, strain bni1, hits give low values 0.947 | locus YNL298W, strain CLA4, hits give low values 0.955 | locus YNL322C, strain KRE1, hits give low values 0.986 | locus YNR052C, strain pop2, hits give low values 0.961 | locus YOL012C, strain htz1 0.366 | locus YOL147C, strain pex11, hits give low values 0.97 | locus YOR061W, strain CKA2, hits give low values 0.924 | locus YOR069W, strain VPS5, hits give low values 0.979 | locus YOR136W, strain idh2, hits give low values 0.962 | locus YOR144C, strain elg1, hits give low values 0.966 | locus YOR231W, strain MKK1, hits give low values 0.942 | locus YOR316C, strain cot1, hits give low values 0.956 | locus YPL055C, strain LGE1, hits give low values 0.949 | locus YPL241C, strain CIN2, hits give low values 0.98 | locus YPL256C, strain CLN2, hits give low values 0.955 | locus YPR119W, strain clb2, hits give low values 0.966 | locus YPR141C, strain kar3, hits give low values 0.954 | locus YPR167C, strain met16, hits give low values 0.984 | strain wtn01, hits give low values 0.911

Reference: PubChem BioAssay AID1159580 (chemical genetic matrix, 2015)
